# Source: ChEMBL document CHEMBL1157539, “Thousands of chemical starting points for antimalarial lead identification” (Nature, 2010)
# Assays:
# Type in all cases: functional
# Plasmodium falciparum [1] = test: GSK_TCMDC: Inhibition of Plasmodium falciparum 3D7 in whole red blood cells, using parasite LDH activity as an index of growth. Test compounds present at 2uM
# Plasmodium falciparum [2] = test: GSK_TCMDC: Inhibition of Plasmodium falciparum Dd2 in whole red blood cells, using parasite LDH activity as an index of growth. Test compounds present at 2uM
# HepG2 = test: GSK_TCMDC: Percent inhibition of human HepG2 cell line. Test compounds present at 10uM.
SMILES,Inhibition (Plasmodium falciparum [1]),Inhibition (Plasmodium falciparum [2]),Inhibition (HepG2)
COc1c(C)cc(I)cc1CNCCCNc1cc(=O)c2ccccc2[nH]1,84%,0%,0%
Br.Oc1ccc(CCNCCCCCCNCCc2ccc(-c3ccccc3)cc2)cc1O,100%,8%,72%
CC(C)C[C@H](NC(=O)c1cc2ccccc2s1)C(=O)N[C@H]1CCN(Cc2ccc(OC[C@@H]3CCCN3C)c(Cl)c2)C1.O=C(O)C(F)(F)F,100%,81%,83%
CC(C)c1ccc(NC(=O)c2ccc(C(=O)NC3CCN(Cc4ccsc4)C3)cc2)cc1.O=C(O)C(F)(F)F (stereo not given),82%,28%,17%
CN(C(=O)/C=C/c1c(Cl)cccc1Cl)C1CCN(CCCCCNC(=O)/C=C/c2ccc(Cl)c(Cl)c2)CC1,92%,62%,78%
CC1CN(c2cnn(Cc3ccc(NC(=O)Nc4cccc(C(F)(F)F)c4)cc3)c(=O)c2Cl)CC(C)N1.O=C(O)C(F)(F)F (stereo not given),86%,31%,0%
C=CC[C@H](C[C@H](O)[C@H](Cc1ccccc1)NC(=O)c1ccc(-c2cccnn2)cc1)C(=O)NC1CCCCC1,83%,0%,2%
O=C(Nc1cc(Cl)cc(Cl)c1)c1cc(Cl)c(=O)n(Cc2cccc(Cl)c2)c1,100%,62%,8%
Cc1ccn2c(N(Cc3ccccc3)C(=O)c3ccc(Cl)c(Cl)c3)c(-c3ccccc3)nc2c1,95%,0%,0%
COc1cc2nccc(Nc3ccc4c(cnn4Cc4ccccc4F)c3)c2cc1OC.Cl,100%,91%,55%
